# Laboratory results taken from ChEMBL document CHEMBL3988442, “University of Dundee, Small-Polar-MMV Screening Library” (2021).
# Among all 48,000 compounds or so, about 13,000 (27%) showed an effect of 50% or more. This is one part of the list.
# Tested on: Wolbachia pipientis
# Assay: Anti-Wolbachia Cell-Based Screen
# Format: functional
# Design: scale not given: in the data most compounds retested in dose-response had high values
# Settings: 5 µM
row,Structure (SMILES),Percent Effect
1,Cc1cc(C)n(C2CCCN(C(=O)c3ccn(C)c(=O)c3)C2)n1 (configuration not stated),-8.273%
2,CCn1nc(C)c(CCNC(=O)c2cccc(NCC(=O)O)c2)c1C,-5.115%
3,Cc1cnc(N2C[C@@H]3[C@@H](C(=O)NCC(C)C)CCS(=O)(=O)[C@@H]3C2)nc1,-2.009%
4,CN(c1ccccc1)c1ccc(CC2CCCN(CCO)C2)nn1 (configuration not stated),94.33%
5,CNC(=O)c1ccc(C2CN(C(=O)c3cnn(C)c3)CCO2)nc1 (configuration not stated),109.7%
6,Cc1noc(C)c1CCCNC(=O)Nc1ccc2c(c1)COC2,12.5%
7,CC(C)n1cc(CN2CCCN(C(=O)c3ccnn3C)CC2)cn1,-7.528%
8,CC(C)(CCS(C)(=O)=O)CNc1ccc2ccc(F)cc2n1,0.04358%
9,COc1ccc2[nH]c(CNc3cc(C4CCNCC4)nc(C)n3)cc2c1,-0.5265%
10,Cc1ncnc2c1CCN(C(=O)c1cccn1C)CC2,-19.88%
11,CNC(=O)Cc1noc(Cc2cccc(Br)c2)n1,1.573%
12,O=C(Cc1cccc(F)c1)NCCNCc1cccnc1,96.05%
13,CCc1csc(CNC2CCN(Cc3ccccc3)C2)n1 (configuration not stated),-41.87%
14,CN(Cc1nnc(C2CC2)n1C)C(=O)c1ccnc(OC2CCC2)c1,-6.34%
15,CS(=O)(=O)c1cccc(S(=O)(=O)NC(=O)CC2CCCC2)c1,-23.12%
16,CO[C@@H]1CCN(Cc2ccoc2)C[C@@H]1Cc1ccccc1.O=C(O)C(F)(F)F,89.22%
17,C=C(C)CN(CC)Cc1nc(C(C)(C)C)no1,1.625%
18,Cc1ccc(N2CCCC(c3[nH]ncc3Cc3ccccc3)C2)nn1 (configuration not stated),26.61%
19,O=C(CCCn1cncn1)N1CCC2(CCCNC2=O)C1 (configuration not stated),-3.772%
20,COC(=O)[C@@H]1C[C@H](NC(=O)Cn2c(=O)cc(C)c3ccccc32)CN1C,0.9939%
21,CC(C)[C@H]1COC(=O)N1CC(=O)N(C)CCCn1cccn1,-1.545%
22,N#Cc1ccc(C(=O)NCCCNc2ccc(C(F)(F)F)cn2)cc1,-7.343%
23,CN(CCc1ccccn1)C(=O)c1cnn(-c2ccccc2F)c1N,110.9%
24,Cc1nc(COC(=O)c2cccc3c2OCCO3)cs1,117.7%

row,Structure (SMILES),Percent Effect
1,Cc1cc(C)c(C(=O)NC2CCCc3nc(N(C)C)ncc32)cc1C (configuration not stated),-4.078%
2,CCOC(=O)c1ccc(CNC(=O)c2ccon2)o1,45.33%
3,CCC(CC)(CCCNC(=O)c1c(C)noc1C)C1OCCO1,-3.207%
4,Cc1ncc(CN2CCC(n3cc(-c4ccc(F)cc4)nn3)CC2)cn1,6.515%
5,Cc1ccc(CNC(c2cccc(F)c2)c2nccn2C)o1.Cl (configuration not stated),-1.716%
6,CCC(C)N(Cc1ccc(C)cc1)Cc1c[nH]c(C)n1 (configuration not stated),14.09%
7,CCN(C)C[C@H]1CC[C@@H](Cc2ccc3c(cnn3C)c2)O1,-8.878%
8,CC(C)c1nnc2n1CCN(C(=O)c1ccc(OCC3CC3)nc1)C2,-21%
9,COc1cccc(CN2CCCC(Cn3nc(C)nc3C)C2)c1 (configuration not stated),103.7%
10,Cc1ccc(CN2CCOC3(COCCN(S(C)(=O)=O)C3)C2)o1.O=C(O)C(F)(F)F (configuration not stated),-4.149%
11,Cc1nc(C2CCCN2CCc2cccs2)no1 (configuration not stated),-9.357%
12,CCCNC(=O)c1nc2c(o1)CN(c1ncccn1)C2,-1.924%
13,CCc1cc(NCc2ccc(-n3cncn3)c(C)c2)n(C)n1,-10.44%
14,CC(C)c1nccn1C(C)C(=O)N1CCN(S(C)(=O)=O)CC1 (configuration not stated),15.78%
15,N#Cc1ccc(SCCC(=O)NC(N)=O)cc1,0.3622%
16,CCCn1ncc(-c2ccnc(NC3CCCc4ccccc43)n2)c1C (configuration not stated),-7.325%
17,CCN1CCCC1CN(CCN(C)C)S(=O)(=O)c1cccc(C#N)c1 (configuration not stated),-13.07%
18,CC(C)Cn1cnnc1C1CCCN1C(=O)c1ccc(F)cc1F (configuration not stated),-3.293%
19,CC(c1nc(C2CC2)no1)N1CCN(CCn2ccccc2=O)CC1 (configuration not stated),-4.377%
20,Cc1cc(OCC(=O)N2CCCC(c3noc(C)n3)C2)no1 (configuration not stated),0.3444%
21,Cc1cccc(CN2CC[C@H]3O[C@H](C(=O)Nc4cnccn4)CC[C@H]32)n1.O=C(O)C(F)(F)F.O=C(O)C(F)(F)F,108.3%
22,COCc1ccc(OC)c(CNC2CCCNC2=O)c1 (configuration not stated),133.5%
23,CCc1nc2n(n1)CC(NCC(=O)Nc1cc(C)on1)CC2 (configuration not stated),-10.03%
24,c1cncc(OCc2nc(C3CC3)nn2-c2ccc3c(c2)OCCO3)c1,1.227%

row,Structure (SMILES),Percent Effect
1,CCc1nnc(C(C)N(C)Cc2c(C)nn(-c3ccccc3)c2C)o1 (configuration not stated),1.844%
2,Cn1nc(CNC(=O)c2ccc(Cl)cc2)c2c1CCOC2,-28.17%
3,CCNc1ccnc(N2CCN(Cc3ncccc3C)CC2)n1,0.1311%
4,CCNc1ncc(C(=O)NCCc2ccc(C)c(C)c2)cn1,-6.077%
5,Cc1nn(C)c(N(C)C)c1CNCc1cccnc1OC(C)C,107.9%
6,Cc1ncsc1CCN(C)C(=O)CN1CCOC1=O,2.507%
7,O=C1CC[C@@H]2[C@@H](CCN2C(=O)C2CCOCC2)N1CC1CC1,-4.769%
8,Cc1nn(C)cc1-c1ccnc(N(C)Cc2cccs2)n1,-35.4%
9,Cc1ccn(-c2ccc(NCc3ccnc(N4CCCCC4)c3)nn2)n1,4.336%
10,Cc1csc(CNC(=O)NC(C)c2ccc3c(c2)CCC(=O)N3)n1 (configuration not stated),108.8%
11,Cc1cc(CN(C)c2nc(-c3ccccn3)nc3c2CCNCC3)n[nH]1,-2.668%
12,COc1ccc(C(C#N)NC(=O)Cc2ccc(F)c(F)c2)c(OC)c1 (configuration not stated),86.82%
13,Cc1ccc(N2CCc3sc(C(=O)NCCN4CCCC4)cc32)nn1,102.9%
14,O=C(O)C(F)(F)F.O=C(O)C(F)(F)F.c1ccc(CN2CCc3ncnc(-c4ccncc4)c3CC2)nc1,-25.56%
15,CC(C)(C)n1ncc2c1CCCC2NCc1cccc2c1OCO2 (configuration not stated),3.56%
16,Cc1nc(C)n(CC2CN(CCOc3ccccc3F)CCO2)n1 (configuration not stated),5.326%
17,Cc1nnc(-c2cccc(N3CCC(NC4CCSC4)CC3)c2)s1 (configuration not stated),-9.983%
18,Cc1cccc(CN2CCCCC2c2n[nH]cc2-c2cc(C)no2)c1.Cl (configuration not stated),91.3%
19,O=C(O)C(F)(F)F.O=C1COC2(CCN(Cc3nccs3)CC2)CN1CC1CC1,-7.755%
20,Cc1cnn(CCC(=O)N2CCC(Nc3cccnn3)CC2)c1,5.382%
21,COc1ccc(Cl)cc1NC(=O)CNc1ccn(CC(N)=O)n1,12.03%
22,CCn1cnnc1CNC(=O)N(C)Cc1c(F)cccc1Cl,-9.877%
23,O=C(c1ccoc1)N1CCC(Nc2cccnn2)CC1,90.61%
24,N#Cc1ccc(C(=O)N2C[C@H](OCc3cccnc3)[C@H]3COC[C@H]32)cc1,101.1%
